Consider 20 molecules from PubChem BioAssay (NCATS).

Records with an inconclusive call do not appear. Calls of active or inactive are those of the source. Unless noted, the call rests on the fitted dose curve.

The nature of assay [1]: Natriuretic polypeptide receptor (hNpr1) antagonism - Pilot counterscreen GloSensor control cell line (AID 1347045). Further: series mostly up to about 38 µM. The method, boiled down: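 HEK293 cells carrying the GloSensor cGMP sensor (GIP/pGS-40F) were loaded with 2% GloSensor reagent for 2 h, exposed to compounds for 30 min, and then stimulated with 50 uM sodium nitroprusside for 20 min at room temperature.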
For assay [2], the target named is Atrial natriuretic peptide receptor 1 (Homo sapiens) (UniProt P16066). Nature of the assay: Natriuretic polypeptide receptor (hNpr1) antagonism - Pilot screen (AID 1347049).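 Further: agonist-evoked cGMP luminescence read 20 min after hNppA addition; series mostly up to about 58 µM.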 The method, boiled down:
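Readout is cGMP-driven firefly luciferase luminescence in HEK293 cells carrying hNpr1 and a PDE5-domain GloSensor, read before and 20 min after 0.1 nM hNppA stimulation. Cells had 2% substrate reagent for 2 h and test compound for 30 min.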

Assay [3] concerns the target Atrial natriuretic peptide receptor 2 (Homo sapiens) (UniProt P20594). Kind of assay: Natriuretic polypeptide receptor (hNpr2) antagonism - Pilot subtype selectivity assay (AID 1347050). The method, boiled down: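 Pilot selectivity screen against hNpr2: HEK293 cGMP-sensor cells are treated with LOPAC1280 compounds, then with hNppC peptide at 1 nM final. The cGMP-driven luminescence change over 20 min at room temperature is the read-out.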

Assay [4] is described as follows: NS1 protein of Zika virus - qHTS assay to identify small molecule inhibitors in human HEK 293 cells (AID 1347053; active means well fitted curve in the direction sought with a large enough effect; an effect the other way counts as inactive or inconclusive; further: series mostly up to about 46 µM; nearly all actives have a fitted effect of over 55% in size). The method, boiled down: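 Inhibition of NS1 expression was scored in HEK 293 cells given compound 1 h ahead of MR766 virus (MOI = 0.5). Following 24 h at 37 C, two anti-NS1 antibodies generated a TR-FRET signal, scaled between uninfected and infected controls.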
In general terms: In qHTS, concentration-response curves come from the screen itself.

Assay [5] addresses T1, Tyrosine-protein phosphatase non-receptor type substrate 1 (Homo sapiens) + Leukocyte surface antigen CD47 (Homo sapiens) (UniProt P78324+Q08722). Nature of the assay: CD47-SIRPalpha protein protein interaction - LANCE assay qHTS validation (AID 1347057; active means well fitted curve in the direction sought with a large enough effect in the signal ratio, with a control signal flat, not every such curve was filed as active; the % refers to the signal ratio; further: potency means the concentration at half of the fitted maximal effect). A digest of the protocol:
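First, His-tagged CD47 and Eu-labelled anti-His antibody met the compound for 30 min; next, site-specifically biotinylated SIRPalpha was added for 30 min; finally streptavidin-APC was added before reading the TR-FRET ratio.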
(In general: Time-resolved FRET reads energy transfer from a long-lived donor to a nearby acceptor.)

In assay [6] the target is T1, Tyrosine-protein phosphatase non-receptor type substrate 1 (Homo sapiens) + Leukocyte surface antigen CD47 (Homo sapiens). Kind of assay: CD47-SIRPalpha protein protein interaction - Alpha assay qHTS validation (AID 1347059; active means well fitted curve in the direction sought with a large enough effect; an effect the other way counts as inactive or inconclusive;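 further: bead proximity luminescence from CD47 binding SIRPalpha after compound preincubation with SIRPalpha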; further: potency means the concentration at half of the fitted maximal effect). The method, boiled down:
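Binding is measured by AlphaScreen proximity: Ni-NTA acceptor beads capture His-CD47, streptavidin donor beads capture biotin-SIRPalpha. Each of three additions (SIRPalpha with compound, CD47, beads) incubates 30 min at room temperature protected from light.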

The target of assay [7] is Parathyroid hormone/parathyroid hormone-related peptide receptor (Homo sapiens) (UniProt Q03431). Nature of the assay: qHTS for PTHR1 Agonists: Optimization Screen against the NCGC LOPAC library (AID 1347079; active means well fitted curve in the direction sought with a large enough effect; an effect the other way counts as inactive or inconclusive;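 further: GloSensor cAMP luminescence in HEK-293 GP2 cells expressing human PTHR1 with IBMX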; further: potency means the concentration at half of the fitted maximal effect). The method, boiled down: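 Compounds were tested across a qHTS titration. PTHR1-expressing GP2 cells report cAMP rises via GloSensor luminescence after 1 hr compound exposure at 37C with IBMX present.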
Parathyroid hormone/parathyroid hormone-related peptide receptor (Homo sapiens), sequence (Q03431 whole entry, looked up): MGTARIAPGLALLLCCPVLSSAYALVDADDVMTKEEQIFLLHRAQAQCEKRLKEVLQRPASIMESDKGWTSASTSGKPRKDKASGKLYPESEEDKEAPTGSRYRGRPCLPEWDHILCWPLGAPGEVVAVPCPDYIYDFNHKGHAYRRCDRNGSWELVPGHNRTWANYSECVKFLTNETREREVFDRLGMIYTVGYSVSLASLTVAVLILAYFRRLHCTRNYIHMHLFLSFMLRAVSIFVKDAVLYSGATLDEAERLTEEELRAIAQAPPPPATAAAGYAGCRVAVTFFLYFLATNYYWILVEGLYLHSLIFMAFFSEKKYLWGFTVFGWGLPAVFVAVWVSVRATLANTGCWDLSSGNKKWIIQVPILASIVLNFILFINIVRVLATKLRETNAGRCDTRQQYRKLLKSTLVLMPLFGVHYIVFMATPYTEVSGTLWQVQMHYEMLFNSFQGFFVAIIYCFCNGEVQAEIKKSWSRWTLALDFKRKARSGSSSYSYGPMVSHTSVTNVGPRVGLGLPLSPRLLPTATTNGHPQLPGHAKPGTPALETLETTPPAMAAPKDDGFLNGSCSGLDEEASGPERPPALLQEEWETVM

Assay [8] can be described thus: qHTS for Inhibitors of the Functional Ribonucleoprotein Complex (vRNP) of Lassa (LASV) Arenavirus: LASV Primary Screen - GLuc reporter signal (AID 1347082; calls by dose curve; tested in HEK293 reporter line; further: series mostly up to about 57 µM; nearly all actives have a fitted effect of over 60% in size).
Assay [9] can be described thus: qHTS for Inhibitors of the Functional Ribonucleoprotein Complex (vRNP) of Lassa (LASV) Arenavirus: Viability assay - alamar blue signal for LASV Primary Screen (AID 1347083; calls by dose curve; tested in HEK293 reporter line; further: nearly all actives have a fitted effect of over 80% in size; further: potency means the concentration at half of the fitted maximal effect).
A short description of assay [10]: qHTS for Inhibitors of the Functional Ribonucleoprotein Complex (vRNP) of Lymphocytic Choriomeningitis Arenaviruses (LCMV): Viability assay - alamar blue signal for LCMV Primary Screen (AID 1347085; calls by dose curve; tested in HEK293 reporter line; further: nearly all actives have a fitted effect of over 80% in size; further: potency means the concentration at half of the fitted maximal effect).
For assay [11], the target named is Nucleoprotein (Lymphocytic choriomeningitis virus (strain Armstrong)) (UniProt P09992). Nature of the assay: qHTS for Inhibitors of the Functional Ribonucleoprotein Complex (vRNP) of Lymphocytic Choriomeningitis Arenaviruses (LCMV): LCMV Primary Screen - GLuc reporter signal (AID 1347086). Further: nearly all actives have a fitted effect of over 70% in size. Further: potency means the concentration at half of the fitted maximal effect.
Nucleoprotein (Lymphocytic choriomeningitis virus (strain Armstrong)), sequence (P09992 whole entry, looked up): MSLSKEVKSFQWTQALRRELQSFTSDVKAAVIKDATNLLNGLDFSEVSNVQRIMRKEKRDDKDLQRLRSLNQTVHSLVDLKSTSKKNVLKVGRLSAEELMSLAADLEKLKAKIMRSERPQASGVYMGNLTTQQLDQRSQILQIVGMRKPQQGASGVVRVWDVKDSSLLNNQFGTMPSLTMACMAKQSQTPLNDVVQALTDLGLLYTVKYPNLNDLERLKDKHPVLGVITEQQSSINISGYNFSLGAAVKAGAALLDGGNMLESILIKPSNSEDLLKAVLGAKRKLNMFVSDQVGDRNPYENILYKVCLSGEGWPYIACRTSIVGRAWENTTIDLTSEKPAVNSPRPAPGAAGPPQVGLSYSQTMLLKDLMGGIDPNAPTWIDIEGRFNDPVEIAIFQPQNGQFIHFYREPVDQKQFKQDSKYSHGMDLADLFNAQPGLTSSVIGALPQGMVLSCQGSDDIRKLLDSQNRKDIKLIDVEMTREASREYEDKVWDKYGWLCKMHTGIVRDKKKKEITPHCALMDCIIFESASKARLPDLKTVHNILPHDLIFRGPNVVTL
Assay [12] has as its target T1, Tyrosine-protein phosphatase non-receptor type substrate 1 (Homo sapiens) + Leukocyte surface antigen CD47 (Homo sapiens). Nature of the assay: CD47-SIRPalpha protein protein interaction - HTRF assay qHTS validation (AID 1347058; active means well fitted curve in the direction sought with a large enough effect in the signal ratio, not every such curve was filed as active; the % refers to the signal ratio;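 further: recombinant soluble extracellular CD47 with His tag and biotinylated SIRPalpha domains; series mostly up to about 38 µM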). A digest of the protocol:
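TR-FRET read (Ch1/Ch2 ratio) of soluble extracellular CD47 and Avi-biotinylated SIRPalpha domains in PBS pH 7.4 with 0.05% IGEPAL; 7-point compound titration. Sequential 30 min room-temperature steps; non-biotinylated SIRPalpha as control inhibitor.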

Atrial natriuretic peptide receptor 1 (Homo sapiens), sequence (P16066 whole entry, looked up): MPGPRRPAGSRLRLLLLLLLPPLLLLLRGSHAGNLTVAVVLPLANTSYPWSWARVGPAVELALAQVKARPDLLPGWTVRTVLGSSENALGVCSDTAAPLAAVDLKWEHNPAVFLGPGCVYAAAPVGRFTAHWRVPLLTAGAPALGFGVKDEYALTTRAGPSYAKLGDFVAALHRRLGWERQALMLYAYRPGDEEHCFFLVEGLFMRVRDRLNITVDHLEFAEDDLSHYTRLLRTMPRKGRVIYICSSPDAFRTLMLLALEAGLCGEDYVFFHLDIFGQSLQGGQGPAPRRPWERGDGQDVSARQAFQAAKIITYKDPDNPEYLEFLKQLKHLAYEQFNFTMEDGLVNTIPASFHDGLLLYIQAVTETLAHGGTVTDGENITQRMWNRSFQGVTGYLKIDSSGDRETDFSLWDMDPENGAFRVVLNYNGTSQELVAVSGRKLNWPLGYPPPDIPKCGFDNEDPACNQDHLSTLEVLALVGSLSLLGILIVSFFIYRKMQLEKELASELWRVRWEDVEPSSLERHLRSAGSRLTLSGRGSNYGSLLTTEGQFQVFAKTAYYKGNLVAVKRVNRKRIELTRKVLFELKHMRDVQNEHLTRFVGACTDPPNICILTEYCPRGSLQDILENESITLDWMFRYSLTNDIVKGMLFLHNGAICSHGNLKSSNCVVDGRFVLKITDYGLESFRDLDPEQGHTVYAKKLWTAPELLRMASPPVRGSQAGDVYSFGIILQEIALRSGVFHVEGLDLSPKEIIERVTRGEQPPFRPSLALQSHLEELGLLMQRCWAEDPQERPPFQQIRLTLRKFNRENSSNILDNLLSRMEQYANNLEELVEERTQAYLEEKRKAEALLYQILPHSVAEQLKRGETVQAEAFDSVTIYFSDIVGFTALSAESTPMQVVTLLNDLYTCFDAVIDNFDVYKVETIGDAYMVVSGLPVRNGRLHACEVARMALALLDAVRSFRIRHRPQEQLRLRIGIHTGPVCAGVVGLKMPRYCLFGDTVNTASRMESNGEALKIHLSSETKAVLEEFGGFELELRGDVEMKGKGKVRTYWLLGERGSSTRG
Atrial natriuretic peptide receptor 2 (Homo sapiens), sequence (P20594 whole entry, looked up): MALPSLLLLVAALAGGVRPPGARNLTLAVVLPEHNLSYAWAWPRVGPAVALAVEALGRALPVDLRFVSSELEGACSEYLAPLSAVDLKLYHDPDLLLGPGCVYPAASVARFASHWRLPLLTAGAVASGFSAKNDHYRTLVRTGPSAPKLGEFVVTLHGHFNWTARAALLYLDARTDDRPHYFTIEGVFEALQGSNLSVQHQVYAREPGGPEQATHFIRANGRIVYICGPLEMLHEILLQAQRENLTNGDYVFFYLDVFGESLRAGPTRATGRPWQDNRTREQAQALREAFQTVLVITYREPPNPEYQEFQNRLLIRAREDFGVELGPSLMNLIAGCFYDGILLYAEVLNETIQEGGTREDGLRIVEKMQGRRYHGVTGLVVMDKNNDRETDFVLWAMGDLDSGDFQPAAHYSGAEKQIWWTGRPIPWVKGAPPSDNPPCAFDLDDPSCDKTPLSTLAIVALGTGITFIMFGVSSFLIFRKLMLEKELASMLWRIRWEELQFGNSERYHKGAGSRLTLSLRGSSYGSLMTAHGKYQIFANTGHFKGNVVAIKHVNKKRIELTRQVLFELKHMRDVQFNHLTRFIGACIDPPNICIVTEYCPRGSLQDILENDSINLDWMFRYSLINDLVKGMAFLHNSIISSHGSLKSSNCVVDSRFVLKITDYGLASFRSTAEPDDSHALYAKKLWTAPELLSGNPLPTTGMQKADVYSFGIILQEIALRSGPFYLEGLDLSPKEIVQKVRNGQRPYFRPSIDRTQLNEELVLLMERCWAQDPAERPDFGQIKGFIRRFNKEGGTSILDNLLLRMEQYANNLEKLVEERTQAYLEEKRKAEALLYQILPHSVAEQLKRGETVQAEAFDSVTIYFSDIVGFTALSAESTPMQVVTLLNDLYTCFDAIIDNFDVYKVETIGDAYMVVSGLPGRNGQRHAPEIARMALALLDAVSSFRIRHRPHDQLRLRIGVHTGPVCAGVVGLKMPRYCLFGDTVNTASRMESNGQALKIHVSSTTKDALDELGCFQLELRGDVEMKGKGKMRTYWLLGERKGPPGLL
T1 sequence (P78324 whole entry, looked up): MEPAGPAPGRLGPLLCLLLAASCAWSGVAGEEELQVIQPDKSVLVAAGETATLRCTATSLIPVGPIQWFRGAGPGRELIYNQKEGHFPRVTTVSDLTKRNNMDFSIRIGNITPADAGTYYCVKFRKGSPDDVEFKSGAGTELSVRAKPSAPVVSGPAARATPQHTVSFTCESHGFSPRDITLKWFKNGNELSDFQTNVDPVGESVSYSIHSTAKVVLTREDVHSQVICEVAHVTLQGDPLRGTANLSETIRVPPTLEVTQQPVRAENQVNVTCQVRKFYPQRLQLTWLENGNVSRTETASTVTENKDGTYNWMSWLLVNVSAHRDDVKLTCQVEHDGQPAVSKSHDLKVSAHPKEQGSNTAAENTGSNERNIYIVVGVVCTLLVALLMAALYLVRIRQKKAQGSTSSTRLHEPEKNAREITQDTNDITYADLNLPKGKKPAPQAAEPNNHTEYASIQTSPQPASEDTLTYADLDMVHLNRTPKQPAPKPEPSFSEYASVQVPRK
T1 sequence (Q08722 whole entry, looked up): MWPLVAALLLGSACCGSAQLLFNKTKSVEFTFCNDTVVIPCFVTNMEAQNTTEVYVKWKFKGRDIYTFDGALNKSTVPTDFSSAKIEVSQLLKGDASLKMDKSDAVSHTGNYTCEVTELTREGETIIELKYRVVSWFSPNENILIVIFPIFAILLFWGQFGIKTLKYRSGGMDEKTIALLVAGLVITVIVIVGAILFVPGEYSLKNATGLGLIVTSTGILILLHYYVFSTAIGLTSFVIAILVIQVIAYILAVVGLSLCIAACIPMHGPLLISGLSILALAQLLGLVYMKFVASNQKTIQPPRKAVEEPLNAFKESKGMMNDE

Take `CC(=O)OCC1=C(C(=O)O)N2C(=O)[C@@H](NC(=O)CCC[C@@H](N)C(=O)O)[C@H]2SC1`: the Potency result in assay [1], in assay [2], in assay [3], in assay [7], in [8] and in assay [9] was “inactive” throughout. The Potency entry in assay [10] and in assay [11] was “inactive” each time. Further, in assay [4], the molecule was classed as inactive. In addition, the results for the Potency in assay [5] and in [6] were 4.65 µM (active) and 0.414 µM (active), respectively.
As for `N=C(N)c1ccc(CS(=O)(=O)F)cc1`, the Potency entry in [1], in assay [2], in assay [3], in [5], in assay [6] and in assay [7] was “inactive” throughout. Further, the Potency result in [8], in assay [9], in [10] and in [11] was “inactive” in each case. For the same molecule, the result in assay [4] and in assay [12] was inactive.
Consider `COc1ccc2c(c1)C13CCCCC1C(C2)N(C)CC3` (stereo unspecified), for which the Potency result in assay [1], in assay [2], in assay [3], in [5], in assay [6] and in assay [7] was “inactive” throughout. The Potency result in assay [8], in assay [9], in assay [10] and in [11] was “inactive” in each case. Besides, the call in assay [4] was inactive.
For `COc1ccc(CNC(=O)/C=C/c2ccc3[nH]cc(CCN(C)C)c3c2)cc1`, the Potency entry in assay [1], in assay [2], in [3], in assay [5], in [6] and in assay [7] was “inactive” in each case. The Potency result in assay [8], in assay [9], in [10] and in assay [11] was “inactive” in each case. In addition, the result in [4] was inactive.
Take `CCCN(CCC)CCc1ccc(O)c(O)c1`: the Potency entry in [1], in [2], in assay [3], in assay [5], in assay [6] and in assay [7] was “inactive” each time. Further, the Potency result in [8], in [9], in assay [10] and in [11] was “inactive” each time. Moreover, the molecule was classed as inactive in [4] and in [12].
Consider `NCC(CP(=O)(O)O)c1ccc(Cl)cc1` (stereo unspecified), for which the Potency result in assay [1], in assay [2], in assay [3], in assay [5], in [6] and in [8] was “inactive” in each case. Also, the Potency result in assay [9], in [10] and in assay [11] was “inactive” throughout. Also, the outcome in assay [4] was inactive. In addition, in assay [7], the Potency is 18.9 µM (active).
As for `CCCN1CCc2cccc3c2[C@H]1Cc1ccc(O)c(O)c1-3`, the Potency entry in assay [1], in assay [2], in assay [3], in assay [6], in assay [7] and in assay [8] was “inactive” in each case. Further, the Potency entry in assay [9], in [10] and in [11] was “inactive” each time.
On to `NC(Cc1cc(O)c(O)cc1O)C(=O)O` (stereo unspecified), for which the Potency entry in [1], in assay [2], in assay [3], in assay [7], in assay [8] and in assay [9] was “inactive” throughout. In addition, the Potency entry in [10] and in assay [11] was “inactive” in each case. In addition, the molecule was classed as inactive in assay [4]. The Potency in assay [5] is 13.1 µM (active); in [6], 0.927 µM (active).
Turning to `NC(N)=NOCC[C@H](N)C(=O)O`, the Potency result in assay [1], in [2], in [3], in [7], in assay [8] and in assay [9] was “inactive” in each case. The Potency entry in [10] and in assay [11] was “inactive” in each case.
In the case of `C[C@@H]1O[C@H](C[N+](C)(C)C)CS1`, the Potency entry in assay [1], in [2], in assay [3], in assay [7], in [8] and in assay [9] was “inactive” each time. The Potency entry in assay [10] and in [11] was “inactive” in each case.
Consider `CCCN(CCC)C1CCc2cccc(O)c2C1` (stereo unspecified), for which the Potency result in assay [1], in assay [2], in assay [3], in [5], in assay [6] and in [7] was “inactive” throughout. Also, the Potency entry in assay [8], in assay [9], in [10] and in assay [11] was “inactive” in each case. The call in assay [4] and in assay [12] was inactive.
`N#CCCN`: the Potency result in assay [1], in assay [2], in [3], in assay [5], in assay [6] and in [7] was “inactive” in each case. Also, the Potency result in assay [8], in assay [9], in [10] and in assay [11] was “inactive” in each case. In addition, the result in [4] and in assay [12] was inactive.
Regarding `NNC(=O)c1ccc(O)cc1`, the Potency result in assay [1], in assay [2], in assay [3], in assay [5], in assay [6] and in assay [7] was “inactive” each time. Moreover, the Potency result in assay [8], in assay [9], in [10] and in assay [11] was “inactive” throughout. The result in assay [12] was inactive.
For `N[C@@]1(C(=O)O)CC[C@@H](C(=O)O)C1`, the Potency result in assay [1], in assay [3], in assay [5], in [6], in assay [7] and in assay [8] was “inactive” in each case. For the same molecule, the Potency result in assay [9], in assay [10] and in assay [11] was “inactive” throughout. The molecule was called inactive in assay [4] and in assay [12].
Take `NC(=O)CI`: the Potency entry in assay [1], in assay [2], in [3], in [6], in [7] and in [8] was “inactive” in each case. Also, the Potency result in assay [9], in assay [10] and in assay [11] was “inactive” throughout. Also, the result in assay [4] and in assay [12] was inactive.
Consider `C[C@@H]1O[C@@H](O[C@H]2C[C@@H](O)[C@]3(CO)[C@@H]4C(CC[C@]3(O)C2)[C@@]2(O)CC[C@H]([C@@H]3COC(=O)C3)[C@@]2(C)C[C@H]4O)[C@H](O)[C@H](O)[C@H]1O` (stereo partly specified), for which the Potency entry in [1], in assay [2], in assay [3], in assay [5], in assay [6] and in [7] was “inactive” each time. Further, the outcome in assay [12] was inactive. Also, the figures for the Potency in [9], in assay [10] and in assay [11] were 3.98 µM (active), 2.24 µM (active) and 2 µM (active), respectively.
Regarding `O=[N+]([O-])c1ccc2nc(N3CCNCC3)ccc2c1`, the Potency result in [1], in [2], in assay [3], in assay [5], in assay [6] and in assay [7] was “inactive” throughout. In addition, the Potency result in assay [8], in assay [9], in [10] and in assay [11] was “inactive” in each case. Besides, the molecule was classed as inactive in assay [4].
In the case of `CN1CCC(c2c[nH]c3ccc(O)cc23)CC1`, the Potency result in assay [1], in [2], in assay [3], in assay [5], in [6] and in assay [7] was “inactive” each time. The Potency entry in assay [8], in assay [9], in [10] and in [11] was “inactive” each time. The molecule was classed as inactive in [4].
Consider `C[N+](C)(C)CC#CCN1CCCC1=O`, for which the Potency result in assay [1], in assay [2], in assay [3], in assay [6], in [7] and in assay [8] was “inactive” each time. Besides, the Potency result in [9], in assay [10] and in assay [11] was “inactive” each time. In addition, the outcome in assay [4] and in [12] was inactive.
Turning to `NC(=O)c1ccc(OCC(O)CN2CC=C(c3ccc(F)cc3)CC2)cc1` (stereo unspecified), the Potency entry in [1], in assay [2], in assay [3], in assay [5], in [6] and in assay [7] was “inactive” throughout. Besides, the Potency result in [8], in [9], in assay [10] and in assay [11] was “inactive” in each case. In addition, the molecule was classed as inactive in assay [4] and in assay [12].
